High-throughput results (PubChem)
Only some compounds are listed: those with a hit (about 11% of all), similar ones and a draw of the others.
HPGD block: qHTS Assay for Inhibitors of HPGD (15-Hydroxyprostaglandin Dehydrogenase); purified HPGD, NADH fluorescence kinetic, PGE2 substrate; Potency, µM, for the others: top-dose activity change, negative = inhibition, actives largely listed as inhibitors; actives 4.3% (n = 150,000); AID 894, 2007; also: potency is read from the fitted curve at half-maximal effect
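20 nM HPGD preincubated 15 min at room temperature with compound in 50 mM Tris-HCl pH 8, 0.01% Tween 20. Started with 1 mM NAD+ and 30 uM prostaglandin E2; NADH fluorescence (360/450 nm) read 5 times over 30-s intervals, last minus first.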
IMPase inh: qHTS Assay for Identifying the Cell-Membrane Permeable IMPase Inhibitors; CHO-M1 cells, IP1 accumulation, HTRF TR-FRET ratio; inhibition (IP1 accumulation), % at 46.1 µM; 120,000 tested, under 10 active; AID 901, 2007; active = well fitted curve in the direction sought with a large enough effect in the signal ratio, not every such curve was filed as active; inconclusive = small, poorly fitted or top-dose-only effect, or a change in a side signal; inactive = no such curve, though single readings can be large or run the other way; the % refers to the signal ratio;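 also: cells stimulated with carbachol in lithium chloride buffer; plate controls were DMSO basal wells for no effect and reference inhibitor wells for full effect; higher means more IMPase inhibition seen as more IP1 and lower FRET ratio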
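The IP-One HTRF competitive assay in carbachol-stimulated CHO-M1 cells quantifies cellular IP1. Compounds spanned up to 46 uM final, and activity is expressed as AC50 from concentration-response fits of the ratio and donor data.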
PNC inhibitor: High Content Assay for Compounds that inhibit the Assembly of the Perinucleolar Compartment | activity change (PNC), negative = inhibition, % at 10 µM | AID 2417, 2010 | actives 3.1% (n = 140,000) | PC3M PTB-GFP, PNC prevalence imaging, 16 h; stronger effect = lower value;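 active = readout at or below -70, meaning at least 70% loss of cells showing the perinucleolar compartment, a nuclear body marking cancer cells; inconclusive = readout between -30 and a set limit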;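 also: plate controls were DMSO wells for no effect and camptothecin positive control wells for full effect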
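Read-out is percentage of cells bearing a perinucleolar compartment, from automated 20x imaging of fixed, Hoechst-stained PC3M PTB-GFP cells. Cells were seeded 4 h, then exposed 16 h to compound (23 nl of library stock) in duplicate plates.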
IMPase Li inh: qHTS Assay for Identifying the Cell-Membrane Permeable IMPase Inhibitors: Potentiation with Lithium. actives 0.35% (n = 210,000). CHO-M1 cells, IP1 TR-FRET (IP-One), carbachol + lithium. Potency, µM (top dose mostly 59.4 µM), for inactives: at the top dose activity, negative = IMPase inhibition, actives largely listed as inhibitors; active = well fitted inhibition curve with a large enough effect; inconclusive = small, poorly fitted or top-dose-only effect; inactive = no such curve, though single readings can be large or run the other way;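 also: IP1 builds up when IMPase is blocked and the TR-FRET signal falls; potency is read from the fitted curve at half-maximal effect; plate controls were basal vehicle for no effect and high inhibitor control for full effect; nearly all actives have a fitted effect of over 50% in size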
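Concentration–response in CHO-M1 cells, lithium-potentiated; 30 min at 37C. IP1 detected by competitive TR-FRET after 10 min lysis at RT. Hill-fitted AC50.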
ALDH1A1 block: qHTS Assay for Inhibitors of Aldehyde Dehydrogenase 1 (ALDH1A1). Potency, µM (doses to about 75.3 µM), for inactives: at the highest dose activity, negative = inhibition, usual class: inhibitors. AID 1030, 2008. Purified ALDH1A1, NADH fluorescence, propionaldehyde substrate. actives 7.3% (n = 220,000);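 also: potency is read from the fitted curve at half-maximal effect; plate controls were no enzyme wells and a reference inhibitor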
Target sequence (P00352 whole entry, looked up): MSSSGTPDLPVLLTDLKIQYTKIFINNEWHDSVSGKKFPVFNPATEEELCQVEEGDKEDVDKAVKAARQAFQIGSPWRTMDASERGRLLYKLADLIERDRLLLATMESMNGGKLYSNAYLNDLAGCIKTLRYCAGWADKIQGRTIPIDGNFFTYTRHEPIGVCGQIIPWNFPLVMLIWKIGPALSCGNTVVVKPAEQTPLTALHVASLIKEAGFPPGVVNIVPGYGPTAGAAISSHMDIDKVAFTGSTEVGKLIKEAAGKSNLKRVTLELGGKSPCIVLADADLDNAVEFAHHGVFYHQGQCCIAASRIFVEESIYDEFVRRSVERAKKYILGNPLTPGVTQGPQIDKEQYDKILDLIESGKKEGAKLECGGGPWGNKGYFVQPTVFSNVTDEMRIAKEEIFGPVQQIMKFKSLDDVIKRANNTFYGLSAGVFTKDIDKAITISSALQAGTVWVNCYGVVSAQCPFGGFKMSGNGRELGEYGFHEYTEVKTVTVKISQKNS
* = called active by the depositor; ? = inconclusive; . = not tested or not shown; [ ] = another dose, or the depositor's remark. Unless noted, calls follow the shape of the dose curve; as a rule, active = well fitted inhibition curve with a large enough effect (not every such curve was filed as active); inconclusive = small, poorly fitted or top-dose-only effect, or another doubt; inactive = no such curve, though single readings can be large or run the other way. Unless noted, % is scaled to controls: 0 for no effect and ±100 for the full control effect.

SMILES	HPGD block	IMPase inh	PNC inhibitor	IMPase Li inh	ALDH1A1 block
Cc1cc(NC(=O)CSc2nc3cc(Cl)ccc3s2)no1	-11%	-1	9	-9%[38.3 µM]	5%
Cc1cc(C2C(C#N)=C(N)SC(N)=C2C#N)c(C)s1	20µM*	?	28	-28%[38.3 µM]	25µM*
Nc1ncnc2c1ncn2[C@H]1O[C@@H](CSCC[C@@H](N)C(=O)O)[C@H](O)[C@@H]1O	.	.	.	2%	-3%
O=C(CCN1CCc2ccccc2C1)c1ccc2c(c1)OCCO2	?	-3	?	34%[38.3 µM]	?
COc1ccc(C(=O)N2CCC(C(=O)Nc3ccccc3OC)CC2)cc1	-4%	4	-85*	-8%	0%
CS(=O)(=O)N(CC(=O)Nc1ccccc1C(=O)N1CCCC1)c1ccc2c(c1)OCO2	.	.	.	3%	-8%
Cc1cccc(N=Cc2[nH]c3ccc(Br)c(Cl)c3c2O)c1	14µM*	.	11	-1%	4.5µM*
Cc1cccc(NC2=C(NC(=O)c3ccccc3)C(=O)c3ccccc3C2=O)c1	?	23	6	9%	25µM*
CC(=O)[C@@H]1[C@@H]2C(=O)N(C3CCCCC3)C(=O)[C@@H]2C2c3ccccc3C=CN21 (some centres not stated)	?	5	39	-11%[38.3 µM]	7.1µM*
O=[N+]([O-])c1ccc(SCCc2ccncc2)cc1	.	.	.	.	7.9µM*
O=C(O)C1Cc2c([nH]c3ccccc23)C(c2coc3ccccc3c2=O)N1 (configuration not stated)	-8%	.	.	-2%	4%
O=C(c1cccc(NS(=O)(=O)c2cccc([N+](=O)[O-])c2)c1)N1CCOCC1	.	.	.	0%	-3%
Cc1ccc(S(=O)(=O)NCC(=O)OCC(=O)c2ccc(Br)s2)cc1	-11%	?	10	10µM*	?
Cc1ccc(-c2cc(-c3ccccc3)[nH]c(=S)c2C#N)cc1	-11%	-9[1.84 µM]	25	?	?
N#C/C(=N/Nc1ccc(S(=O)(=O)N2CCOCC2)cc1)C(N)=O	.	.	.	11%	-5%
O=C(CC1(O)C(=O)N(Cc2cccc3ccccc23)c2ccccc21)c1cccnc1 (configuration not stated)	-22%	8	-25	67%[38.3 µM]	0.11µM*
Cc1ccc(NC(=S)c2nc3ccccc3[nH]2)cc1	-13%	0	19	-11%[38.3 µM]	8%
CCOC(=O)NC1(Nc2ccc(Cl)cn2)Oc2ccccc2O1	-9%	4	-20	10%[38.3 µM]	13µM*
COC(=O)c1ccc(NC(=O)CSc2n[nH]c(CC(C)C)n2)cc1	.	0	.	.	.
COc1c(O)cccc1O	-9%	.	.	-2%	6%
O=C(Cc1ccc2c(c1)CCCC2)Nc1ccccc1Br	25µM*	1	18	8%[38.3 µM]	-11%
COC(=O)C1=C(C)C(c2ccc(OC)cc2)NC(=O)N1 (configuration not stated)	.	.	.	1%	8%
CC1(C)S[C@@H]2[C@H](NC(=O)C(N)c3ccccc3)C(=O)N2[C@H]1C(=O)O (some centres not stated)	-15%	.	.	.	7%[20.9 µM]
CCOC(=O)c1c(NC=O)sc2c1CCC2	-6%	-6	-11	23%[38.3 µM]	-10%
CCN(CC)CCCCC1CCN(CC(=O)N2c3ccccc3C(=O)Nc3cccnc32)CC1	-14%	.	.	32%	2%
O=C1[C@H]2[C@H]3[C@H](O)[C@H](O)C/C(=N/OC[C@@H](O)COCc4ccco4)[C@@H]3CC[C@@H]2C(=O)N1Cc1ccc2c(c1)OCO2	.	.	.	.	8%[13.5 µM]
Cc1ccc(C)c(NC(=S)NNC(=O)c2csc(C(C)C)c2)c1	-10%	3	-119*	2%	13µM*
CCc1noc(C)c1C(=O)N1CCCC(C(=O)c2ccc(OC)c(F)c2)C1 (configuration not stated)	.	.	.	11%	7.1µM*
S=C(NCc1ccccc1)NNc1nc2ccccc2[nH]1	.	.	.	2%	1.3µM*
